In PubChem BioAssay:
A number with no mark means an inactive call. Calls of active or inactive are those of the source. No stated cut-off is given here; in the data, active means fold change permeability below about 0.7 or above about 1.3; inactive means in between.

experiment: modulators of brain endothelial barrier permeability, primary screen, cell-based, FITC-avidin fluorescence, HTS (AID 1963498); conditions: actives lie on both sides; further: test concentration not given here

For `CCOc1cc(C(=O)Nc2ccc(Cl)c(-c3nc4ccccc4[nH]3)c2)cc(OCC)c1OCC`, which fold change permeability is on record?
The fold change permeability was 1.7 (active).

Which fold change permeability does the source give for `O=C1c2ccccc2C(=O)c2c(NCCc3ccc(O)cc3)ccc(NCCc3ccc(O)cc3)c21` here?
The fold change permeability was 1.1.

With `O=C(Nc1nc2ccccc2n1CCN1CCOCC1)c1cccc([N+](=O)[O-])c1` as the molecule, how does the fold change permeability read?
The fold change permeability was 1.9 (active).

For `CC1CCN(CC[C@H]2CCCN2S(=O)(=O)c2cccc(O)c2)CC1`, which fold change permeability is on record?
The fold change permeability was 0.7 (active).

With `CC(=O)N[C@H]1[C@H]([C@H](O)[C@H](O)CO)OC(C(=O)O)=C[C@@H]1N=C(N)N` as the molecule, how does the fold change permeability read?
The fold change permeability was 0.9.

With `Cc1nc(N=Nc2ccc(S(=O)(=O)O)cc2S(=O)(=O)O)c(COP(=O)(O)O)c(C=O)c1O` as the molecule, how does the fold change permeability read?
Its fold change permeability is 0.9.

For `FC(F)(F)c1ccccc1-n1ccnc1`, which fold change permeability is on record?
The fold change permeability was 1.2.

Which fold change permeability does the source give for `N=C(N)SCCN` here?
The fold change permeability was 1.1.

For `CC(C)(C)NCC(O)c1cc(O)cc(O)c1` (configuration not stated), which fold change permeability is on record?
Its fold change permeability is 0.8.

For `c1ccc([C@H]2CN3CCSC3=N2)cc1`, which fold change permeability is on record?
The fold change permeability was 1.5 (active).

With `CCN(CC)CCn1c(=O)c(Cc2ccc(OC)cc2)nc2ccccc21` as the molecule, how does the fold change permeability read?
The fold change permeability was 0.7 (active).

For `O=C(S)S`, which fold change permeability is on record?
Its fold change permeability is 1.4 (active).

For `O=C(O)CCCCC1CCSS1` (configuration not stated), which fold change permeability is on record?
Its fold change permeability is 0.7 (active).

For `CC(=O)O[C@H]1CC[C@@]2(C)C(=CC[C@@H]3[C@@H]2CC[C@]2(C)C(c4cccnc4)=CC[C@@H]32)C1`, which fold change permeability is on record?
The fold change permeability was 1.8 (active).

For `N[C@@H](C(=O)N[C@@H]1C(=O)N2C(C(=O)O)=C(Cl)CS[C@H]12)c1ccccc1`, which fold change permeability is on record?
Its fold change permeability is 0.9.

For `O=C(CCc1ccc(O)cc1)c1c(O)cc(O)cc1O`, which fold change permeability is on record?
Its fold change permeability is 1.

For `CC1(C)CC=C(c2cnc3ccccc3c2)c2cc(C(=O)Nc3ccc(C(=O)O)cc3)ccc21`, which fold change permeability is on record?
Its fold change permeability is 1.1.
